CYP2C19 act: cytochrome P450 2C19 (human) activation; 96,000 tested, under 10 active; activation factor at 5 µM; recombinant CYP2C19, luciferin-H EGE luminescence; active compounds read high; 0 = fully inhibited enzyme, 1 = untreated enzyme;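 active means activation factor of at least 2 at 5 µM in the primary screen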;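 further: 0 = wells with 2.5 mM tranylcypromine and 1 = vehicle-only wells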
Target sequence (P33261 whole entry, looked up): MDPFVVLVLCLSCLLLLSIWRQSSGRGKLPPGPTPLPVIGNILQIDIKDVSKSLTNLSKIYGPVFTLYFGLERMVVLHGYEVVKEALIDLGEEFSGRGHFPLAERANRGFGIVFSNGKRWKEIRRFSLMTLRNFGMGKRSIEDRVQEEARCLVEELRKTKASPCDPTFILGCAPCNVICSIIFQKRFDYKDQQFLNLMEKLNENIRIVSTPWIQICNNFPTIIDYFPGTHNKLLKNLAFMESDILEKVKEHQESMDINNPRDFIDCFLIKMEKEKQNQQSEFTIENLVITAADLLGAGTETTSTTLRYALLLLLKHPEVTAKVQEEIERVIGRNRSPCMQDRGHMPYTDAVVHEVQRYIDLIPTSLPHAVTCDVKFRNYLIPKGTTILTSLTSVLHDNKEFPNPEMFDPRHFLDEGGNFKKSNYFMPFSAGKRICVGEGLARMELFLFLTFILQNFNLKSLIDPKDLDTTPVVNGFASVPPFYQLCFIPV
CYP2C9 activ: CYP2C9 (human) activation | P11712 | recombinant CYP2C9, luciferin-H conversion, luminescence; active compounds read high; factor 1 = untreated enzyme, 0 = blocked | activation factor at 5 µM | 1.4% of 96,000 active;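 active means activation factor of 2 or more for CYP2C9 at a 5 µM dose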;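 further: 0 = sulfaphenazole-blocked wells and 1 = vehicle-only wells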
PostGolgi ctrl: yeast control strain growth, post-Golgi counter-screen; efflux-deficient yeast background strain, growth absorbance A615, 16 h; inhibition, % at 10 µM; 5% of 98,000 active
PostGolgi yeast: growth inhibition of a yeast mutant, post-Golgi transport screen; post-Golgi transport phenotypic cell assay; inhibition, % at 10 µM; 0.9% of 98,000 active;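 further: yeast cells grown in 1536-well plates; yeast grown about 18 h at 30C before absorbance read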
CYP2C9 inhib: inhibitors of human CYP2C9. CYP2C9 Supersomes, luciferin-H conversion, luminescence. inhibition, % at 5 µM. 20% of 96,000 active. AID 777;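 active means blocking of liver enzyme CYP2C9 beyond about 50% at 5 µM, limit read from the data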
CYP2C19 inh: blocks human cytochrome P450 2C19 | inhibition, % at 5 µM | 21% of 96,000 active | CYP2C19 Supersomes, luciferin-H EGE luminescence, 30 min | P33261 | AID 778;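 active means CYP2C19 inhibition above a set limit at 5 µM in the primary screen, cut at about 50% in these data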;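 further: plate controls were negative control wells for no effect and 2.5 mM tranylcypromine positive control for full effect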
* hit, by the source's call; . = no result given. Hits are enriched below; roughly 32% of the tested compounds scored in any of these assays. Unless noted, no stated cut-off is given here; in the data, active means inhibition above about 30%; inactive means the rest.

SMILES | CYP2C19 act | CYP2C9 activ | PostGolgi ctrl | PostGolgi yeast | CYP2C9 inhib | CYP2C19 inh
CCn1cc(C(=O)OCC(=O)NCc2ccc3c(c2)OCO3)c(=O)c2ccc(C)nc21 | 0.8 | 0.7 | -10 | -2 | 27 | 22
O=S(=O)(NCc1ccc2c(c1)OCO2)c1cccc2cccnc12 | 0.4 | 2.7* | 3 | 5 | -170 | 64*
CSc1nc(=NC(C)=O)ss1 | 1 | 1 | 15 | 5 | 3 | 0
Cc1sc(NC(=O)c2ccco2)c(C(c2ccncc2)N2CCOCC2)c1C (stereo unspecified) | 0.3 | 0.2 | 33* | -4 | 81* | 67*
CCOc1cc(/C=N/NC(=O)COc2ccc(C)cc2)ccc1OC(=O)c1cccs1 | 0.6 | 0.3 | 4 | 3 | 69* | 43
CCSc1nnc(-c2ccccc2NC(C)=O)c(=O)[nH]1 | 1.1 | 0.8 | -3 | 5 | 16 | -6
Cc1ccc(C)c(NS(=O)(=O)c2cc(C(=O)NCCC3=CCCCC3)ccc2C)c1 | 1.1 | 0.8 | 14 | -8 | 24 | -5
C=CCN1CCN(c2ccncc2S(=O)(=O)N2CCOCC2)CC1 | 1 | 1 | -8 | -8 | 0 | -3
O=C(NCCc1ccccc1)C1CCN(S(=O)(=O)N2CCCC2)CC1 | 1.1 | 1.2 | -4 | 33* | -25 | -10
CCN=C1SC(C(=O)NCCc2ccccc2)CC(=O)N1CC (stereo unspecified) | 0.4 | 1.3 | 9 | 2 | -29 | 64*
NC(=O)CCn1nc(-c2ccc(Cl)cc2)c2ccccc2c1=O | 0.4 | 0.7 | 12 | 2 | 32 | 57*
COc1ccc(OC)c(NC2c3ccccc3C(=O)N2Cc2ccc3c(c2)OCO3)c1 (stereo unspecified) | 0.6 | 0.6 | 25 | -2 | 42 | 43
Cc1ccc(Cn2ccc(NC(=O)c3cc(-c4ccc5c(c4)OCO5)on3)n2)cc1 | 1 | 0.5 | 35* | 1 | 47 | 5
O=S(=O)(N/N=C\C=C\c1ccccc1)c1ccc(Br)cc1 | 0.5 | 0 | 22 | -5 | 97* | 48
CCOC(=O)N1CCN(C(=O)CNS(=O)(=O)c2cccs2)CC1 | 1 | 0.9 | -3 | -1 | 8 | 4
O=S(=O)(NC1CCCC1)c1ccc(S(=O)(=O)NC2CCCC2)cc1 | 0 | 0.1 | 9 | 1 | 86* | 98*
COCc1ccc2oc(C(=O)O)cc2c1 | 1.1 | 1.1 | 18 | 5 | -14 | -13
C/C(O)=C(/N=O)C(=O)Nc1ccccc1 | 0.9 | 0.9 | -1 | -2 | 11 | 8
COc1ccc2c(c1)CCc1c(C(=O)NC3CCCCC3)noc1-2 | 1 | 1 | 22 | -4 | -3 | -1
Cc1ccc(C)c(NC(=O)CN2C(=O)CNC2=O)c1 | 1.2 | 0.9 | -1 | 6 | 8 | -24
COc1ccc(CCNC(=O)C2CCN(S(=O)(=O)N3CCCCCC3)CC2)cc1OC | 0.8 | 0.7 | -1 | 0 | 31 | 16
CCn1c(C(C)NC(=O)Cc2ccccc2)nc2ccccc21 (stereo unspecified) | 0.7 | 1.1 | 1 | -8 | -9 | 35
COc1ccc(S(=O)(=O)N2CCN(C)CC2)c2ccccc12 | 0.9 | 1.8 | 1 | -7 | -83 | 13
C=CCn1c(NCCO)nc2sc3c(c2c1=O)CCC3 | 0.9 | 0.9 | 19 | -6 | 9 | 13
CCC(=O)N1CCN(c2ccc(NC(=O)c3c(F)c(F)c(OC)c(F)c3F)cc2)CC1 | 1 | 0.8 | 6 | -5 | 15 | 0
SMILES | CYP2C19 act | CYP2C9 activ | PostGolgi ctrl | PostGolgi yeast | CYP2C9 inhib | CYP2C19 inh
CCN(CC)CCn1c(NCc2cccc(OC)c2)nc2ccccc21 | 0.7 | 1 | -3 | 5 | 0 | 32
Cn1cccc1Cc1nnc(SCC(=O)Nc2cccc(F)c2)n1-c1ccc(F)cc1 | 0.7 | 0.8 | 14 | -2 | 22 | 29
CN1CCC(=NNC(=O)c2ccco2)CC1 | 0.9 | 0.9 | 7 | -5 | 5 | 6
CN1CCN(c2ccccc2NC(=O)COc2ccccc2)CC1 | 1 | 1 | 23 | 2 | -3 | -3
CC(=O)Nc1ccc(S(=O)(=O)Nc2nnc(C(C)(C)C)s2)cc1 | 0.9 | 0.9 | -10 | -4 | 9 | 10
O=C(CN1C(=O)c2ccccc2S1(=O)=O)NCCSc1ccccc1 | 0.2 | 0.4 | 6 | 15 | 64* | 79*
COc1ccc(S(=O)(=O)N(CCN2CCOCC2)Cc2cc(OC)ccc2OC)cc1 | 0.2 | 0.9 | -1 | -3 | 11 | 81*
CCCS(=O)(=O)N1CCCC(c2nc(-c3cccc(OC)c3)no2)C1 (stereo unspecified) | 0.2 | 0.2 | -2 | -1 | 77* | 80*
COc1ccccc1NC(=O)Nn1cnnc1 | 1.2 | 1.1 | -12 | -8 | -12 | -20
COc1ccc(NC(=O)c2cc(-c3cccs3)on2)cc1OC | 0.8 | 1.1 | 1 | -6 | -9 | 18
Cc1cc(-c2nc3cccnc3s2)ccc1NS(=O)(=O)c1ccc2c(c1)OCCO2 | 0.7 | 0 | 13 | -4 | 96* | 31
CC1CCC(NC(=O)CC2Oc3ccccc3NC2=O)CC1 (stereo unspecified) | 0.9 | 2.3* | 1 | 9 | -129 | 12
Cc1cccc(NC(=O)CSc2nc(-c3ccccc3)c(C#N)c(=O)[nH]2)c1C | 0.6 | 0.1 | 1 | -4 | 93* | 41
CCOC(=O)c1c(C)[nH]c(C(C)=O)c1C | 0.5 | 0.4 | 9 | -10 | 56* | 51*
COc1ccc(C)cc1N(CC(=O)O)S(=O)(=O)c1ccc(C)cc1 | 0.9 | 1 | 0 | -1 | 1 | 8
CN1CCc2c(sc3ncn4nc(-c5ccccc5O)nc4c23)C1 | 0.8 | 0.6 | -4 | 5 | 36 | 20
O=C1C=C(NCc2ccc(Cl)c(Cl)c2)C2(CCCCC2)O1 | 0.2 | 0.6 | 12 | 2 | 38 | 77*
COc1ccc(-c2nc(CCNC(=O)c3cccs3)cs2)cc1 | 0.6 | 0.2 | 26 | 10 | 76* | 40
O=C(Nc1cc(Cl)ccc1O)c1snnc1-c1ccccc1 | 0.5 | 0.2 | 15 | -4 | 83* | 52*
Cc1nnc(NC(=O)c2ccc3c(c2)C(=O)N(CC2CCCO2)C3=O)s1 (stereo unspecified) | 1 | 1.1 | 11 | 5 | -10 | 3
Cc1ncc2c(c1OC(=O)c1ccccc1)COC(C)(C)OC2 | 0 | 0.2 | -1 | 14 | 78* | 100*
O=C(Nc1ccc(F)cc1)C1CCCN(S(=O)(=O)c2cccc3cccnc23)C1 (stereo unspecified) | 0.3 | 1.7 | 9 | -11 | -74 | 68*
CC(C(=O)N1CCCCC1)N1C(=O)c2ccccc2C1=O (stereo unspecified) | 1.1 | 1.1 | 11 | -3 | -11 | -10
Cc1onc(-c2c(F)cccc2Cl)c1C(=O)Nc1cccc2nsnc12 | 0.8 | 0.5 | 42* | 2 | 54* | 24
